{
  "source": "PubChem BioAssay (EPA / NIEHS)",
  "note": "Records with an inconclusive call do not appear. Calls of active or inactive are those of the source. How the source made its calls: active means hit-call score of the fitted dose curve at least 0.9, where 1 is the maximum; inconclusive means response in the unintended direction; inactive means score below 0.9.",
  "data": [
    {"molecular_target": "human Colony Stimulating Factor 1 Receptor (CSF1R), CSF1R (gene 1436) (UniProt P07333)", "sequence (P07333 whole entry, looked up)": "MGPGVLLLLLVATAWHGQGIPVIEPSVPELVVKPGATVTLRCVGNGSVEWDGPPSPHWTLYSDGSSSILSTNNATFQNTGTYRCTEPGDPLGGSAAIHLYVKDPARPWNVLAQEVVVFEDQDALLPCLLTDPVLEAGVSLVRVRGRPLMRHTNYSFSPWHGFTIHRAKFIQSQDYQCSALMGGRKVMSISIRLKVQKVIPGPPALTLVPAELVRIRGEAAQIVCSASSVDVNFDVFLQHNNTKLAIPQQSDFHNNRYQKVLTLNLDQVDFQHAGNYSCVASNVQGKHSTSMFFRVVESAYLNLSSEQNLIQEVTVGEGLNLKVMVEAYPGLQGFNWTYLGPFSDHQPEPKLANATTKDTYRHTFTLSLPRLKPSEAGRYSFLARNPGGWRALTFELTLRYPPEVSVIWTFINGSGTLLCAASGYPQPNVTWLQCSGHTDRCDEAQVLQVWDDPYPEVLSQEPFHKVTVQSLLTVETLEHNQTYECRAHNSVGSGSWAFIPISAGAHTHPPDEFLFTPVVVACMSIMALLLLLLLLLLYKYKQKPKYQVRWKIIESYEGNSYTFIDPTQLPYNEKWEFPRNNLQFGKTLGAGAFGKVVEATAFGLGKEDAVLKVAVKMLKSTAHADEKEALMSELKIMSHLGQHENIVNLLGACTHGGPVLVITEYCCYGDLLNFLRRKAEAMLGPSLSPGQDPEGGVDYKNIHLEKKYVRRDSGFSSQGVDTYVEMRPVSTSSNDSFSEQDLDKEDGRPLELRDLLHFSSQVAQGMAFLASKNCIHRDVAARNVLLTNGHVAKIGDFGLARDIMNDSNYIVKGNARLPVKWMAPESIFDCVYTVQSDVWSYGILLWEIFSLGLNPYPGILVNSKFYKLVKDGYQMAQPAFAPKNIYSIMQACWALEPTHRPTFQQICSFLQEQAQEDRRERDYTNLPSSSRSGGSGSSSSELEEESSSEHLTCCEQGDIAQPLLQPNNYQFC", "experiment": "NVS_ENZ_hCSF1R: NovaScreen (NVS) Enzymatic Assay for human Colony Stimulating Factor 1 Receptor (CSF1R) (AID 2283150)", "outline": "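Compounds screened in duplicate at 25 uM, then concentration-response (top 50 uM) for those passing threshold such as 30% inhibition; recombinant CSF1R activity measured 1 h post-dosing via fluorescent substrate/product mobility-shift separation, loss of signal versus DMSO.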", "values": [
      {"smiles": "O=C(N[C@H]1CN2CCC1CC2)c1ccc2c(c1)OCCO2", "outcome": "inactive"},
      {"smiles": "CCCCCCCCCCCCc1cccc(S(=O)(=O)O)c1", "AC50": "17.3 µM (active)"},
      {"smiles": "N#Cc1cccnc1", "outcome": "inactive"}
    ]},
    {"molecular_target": "human Epidermal Growth Factor Receptor (EGFR), EGFR (gene 1956) (UniProt P00533)", "sequence (P00533 whole entry, looked up)": "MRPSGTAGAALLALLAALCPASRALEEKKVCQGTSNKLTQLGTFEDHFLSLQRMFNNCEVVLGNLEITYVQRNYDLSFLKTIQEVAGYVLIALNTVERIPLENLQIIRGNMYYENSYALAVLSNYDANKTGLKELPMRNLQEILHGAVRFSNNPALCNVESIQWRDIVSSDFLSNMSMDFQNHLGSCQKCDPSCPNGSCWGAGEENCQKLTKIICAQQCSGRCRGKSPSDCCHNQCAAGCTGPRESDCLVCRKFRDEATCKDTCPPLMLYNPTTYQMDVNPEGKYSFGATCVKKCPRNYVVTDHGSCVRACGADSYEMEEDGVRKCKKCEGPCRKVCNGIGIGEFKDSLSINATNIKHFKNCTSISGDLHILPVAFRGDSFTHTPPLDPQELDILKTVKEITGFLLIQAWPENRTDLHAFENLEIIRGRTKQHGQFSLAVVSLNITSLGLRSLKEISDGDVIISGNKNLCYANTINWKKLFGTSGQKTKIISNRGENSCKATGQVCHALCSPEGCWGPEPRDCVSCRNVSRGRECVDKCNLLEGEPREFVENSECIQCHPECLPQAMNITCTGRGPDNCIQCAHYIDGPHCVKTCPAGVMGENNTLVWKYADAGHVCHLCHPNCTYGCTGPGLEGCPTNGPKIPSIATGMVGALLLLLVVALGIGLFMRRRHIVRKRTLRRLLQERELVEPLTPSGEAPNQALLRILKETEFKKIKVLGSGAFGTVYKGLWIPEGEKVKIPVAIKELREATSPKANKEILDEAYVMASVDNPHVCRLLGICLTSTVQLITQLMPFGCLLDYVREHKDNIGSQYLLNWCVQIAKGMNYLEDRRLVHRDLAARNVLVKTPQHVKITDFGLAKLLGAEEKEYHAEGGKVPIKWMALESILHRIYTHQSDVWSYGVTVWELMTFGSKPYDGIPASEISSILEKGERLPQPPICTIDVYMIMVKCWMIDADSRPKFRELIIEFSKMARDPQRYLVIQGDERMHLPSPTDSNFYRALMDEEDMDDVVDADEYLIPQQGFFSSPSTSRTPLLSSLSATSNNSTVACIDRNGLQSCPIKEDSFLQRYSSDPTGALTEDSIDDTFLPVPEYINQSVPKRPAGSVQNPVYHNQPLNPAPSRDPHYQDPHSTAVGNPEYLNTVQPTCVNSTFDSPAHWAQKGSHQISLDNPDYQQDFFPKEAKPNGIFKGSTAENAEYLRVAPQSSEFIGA", "experiment": "NVS_ENZ_hEGFR: NovaScreen (NVS) Enzymatic Assay for human Epidermal Growth Factor Receptor (EGFR) (AID 2283151)", "outline": "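Cell-free kinase assay, fluorescence plus electrophoretic mobility shift separating substrate and product, read 1 hour after dosing; loss of signal vs DMSO. Duplicate screen at 25 uM, then concentration-response to 50 uM.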", "values": [
      {"smiles": "CCCCCCCCCCCCOS(=O)(=O)O", "AC50": "36.5 µM (active)"},
      {"smiles": "O=C(N[C@H]1CN2CCC1CC2)c1ccc2c(c1)OCCO2", "outcome": "inactive"},
      {"smiles": "Clc1cccc(Cl)c1Cl", "outcome": "inactive"},
      {"smiles": "CCCCCCCCCCCCc1cccc(S(=O)(=O)O)c1", "AC50": "19.6 µM (active)"}
    ]},
    {"molecular_target": "human Dual Specificity Protein Phosphatase 3 (DUSP3), DUSP3 (gene 1845) (UniProt P51452)", "sequence (P51452 whole entry, looked up)": "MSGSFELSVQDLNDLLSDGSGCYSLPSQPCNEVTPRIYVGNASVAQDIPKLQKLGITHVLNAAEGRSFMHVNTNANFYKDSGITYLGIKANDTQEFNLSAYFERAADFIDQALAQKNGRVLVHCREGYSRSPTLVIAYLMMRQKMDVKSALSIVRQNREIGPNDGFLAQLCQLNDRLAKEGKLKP", "experiment": "NVS_ENZ_hDUSP3: NovaScreen (NVS) Enzymatic Assay for human Dual Specificity Protein Phosphatase 3 (DUSP3) (AID 2283152)", "outline": "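Cell-free fluorescence-intensity enzyme activity assay with recombinant protein and substrate; loss of signal fitted relative to DMSO baseline. Primary screen in duplicate at 25 uM, actives then run in concentration series; measured 0 h after dosing.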", "values": [
      {"smiles": "CCOP(=S)(OCC)OP(=S)(OCC)OCC", "AC50": "17 µM (active)"},
      {"smiles": "O=C(O)C1(c2ccc3c(c2)OC[C@H](Cc2ccc(-c4ccccc4)cc2)[C@H]3O)CCCC1", "AC50": "13.8 µM (active)"},
      {"smiles": "CCOC(=O)CCN(SN(C)C(=O)Oc1cccc2c1OC(C)(C)C2)C(C)C", "AC50": "9.03 µM (active)"},
      {"smiles": "CC(C)O.CC(C)O.OCCN(CCO)CCO.OCCN(CCO)CCO.[Ti]", "AC50": "10.3 µM (active)"},
      {"smiles": "CCCCCCCCCCCCc1cccc(S(=O)(=O)O)c1", "AC50": "16.8 µM (active)"},
      {"smiles": "Cc1cc(C(C)(C)c2ccc(O)c(C)c2)ccc1O", "AC50": "12.5 µM (active)"},
      {"smiles": "CN(C)C(=S)S", "AC50": "8.6 µM (active)"},
      {"smiles": "O=c1oc2ccccc2c(O)c1C(CC(O)c1ccc(-c2ccc(Br)cc2)cc1)c1ccccc1", "note": "(stereo unspecified)", "AC50": "9.57 µM (active)"},
      {"smiles": "CCOC(=O)C(SP(=S)(OC)OC)c1ccccc1", "note": "(stereo unspecified)", "AC50": "18.7 µM (active)"}
    ]}
  ]
}
